From PubChem BioAssay (NCATS)
Inconclusive results are not listed. Active and inactive are the calls of the source. Unless noted, calls come from the whole dose curve; as a rule, active = well fitted curve in the direction sought with a large enough effect; inconclusive = small, poorly fitted or top-dose-only effect, or another doubt; inactive = no such curve, though single readings can be large; an effect the other way counts as inactive or inconclusive.

Tests used:
[1] = biological target: T1, Hexokinase-4 (Homo sapiens) + Glucokinase regulatory protein (Homo sapiens) (UniProt P35557+Q14397); test: qHTS assay for inhibitors of recombinant human GCK-GKRP interaction: ADP-Glo assay (AID 743206);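 note: plate controls were DMSO plus enzyme for no effect and no enzyme for full effect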
T1 sequence (P35557 whole entry, looked up): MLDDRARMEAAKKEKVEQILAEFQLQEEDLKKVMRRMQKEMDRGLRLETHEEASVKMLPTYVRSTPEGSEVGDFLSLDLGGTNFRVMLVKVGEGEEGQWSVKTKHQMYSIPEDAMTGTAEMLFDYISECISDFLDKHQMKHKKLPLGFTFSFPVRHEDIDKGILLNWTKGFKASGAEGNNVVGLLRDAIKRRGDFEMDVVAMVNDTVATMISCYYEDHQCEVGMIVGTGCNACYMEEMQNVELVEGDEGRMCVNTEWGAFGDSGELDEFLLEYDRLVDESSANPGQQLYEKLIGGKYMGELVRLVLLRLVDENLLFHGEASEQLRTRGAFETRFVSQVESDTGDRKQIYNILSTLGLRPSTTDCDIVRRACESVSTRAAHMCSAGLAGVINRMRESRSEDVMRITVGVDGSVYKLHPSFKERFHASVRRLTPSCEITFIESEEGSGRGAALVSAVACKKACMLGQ
T1 sequence (Q14397 whole entry, looked up): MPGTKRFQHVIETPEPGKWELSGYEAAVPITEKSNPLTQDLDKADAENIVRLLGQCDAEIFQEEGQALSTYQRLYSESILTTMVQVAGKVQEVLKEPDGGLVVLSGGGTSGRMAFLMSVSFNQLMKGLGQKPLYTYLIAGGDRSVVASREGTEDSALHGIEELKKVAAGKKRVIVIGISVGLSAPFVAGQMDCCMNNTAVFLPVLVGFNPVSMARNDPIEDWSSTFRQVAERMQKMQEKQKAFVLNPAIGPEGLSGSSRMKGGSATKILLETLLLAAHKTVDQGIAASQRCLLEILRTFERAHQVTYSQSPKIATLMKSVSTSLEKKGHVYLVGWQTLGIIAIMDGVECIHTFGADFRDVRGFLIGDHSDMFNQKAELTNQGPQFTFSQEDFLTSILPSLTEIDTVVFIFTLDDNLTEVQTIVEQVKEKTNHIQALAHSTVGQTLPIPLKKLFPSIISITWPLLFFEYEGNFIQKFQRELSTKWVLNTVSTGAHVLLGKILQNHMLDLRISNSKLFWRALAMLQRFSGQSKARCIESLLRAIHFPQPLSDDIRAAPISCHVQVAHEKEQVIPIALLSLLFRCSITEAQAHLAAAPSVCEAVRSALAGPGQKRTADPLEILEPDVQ
Procedure, shortened: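 GST-GCK and FLAG-GKRP (15 nM each in the dispensed mix, with 2 uM S6P) react with 0.4 mM ATP and 5 mM glucose (final) in Hepes pH 7.6 for 60 min at room temperature. ADP is measured by ADP-Glo luminescence.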

[2] = biological target: T1, Hexokinase-4 (Homo sapiens) + Glucokinase regulatory protein (Homo sapiens); test: qHTS assay for inhibitors of recombinant human GCK-GKRP interaction: HTRF assay (AID 743207);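 note: 0% = DMSO with GCK present and -100% = DMSO wells lacking GCK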
Procedure, shortened: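 5 nM GST-GCK + 5 nM FLAG-GKRP + 2 uM S6P, pH 7.1 buffer (25 mM Hepes, 2 mM MgCl2, 25 mM KCl, 1 mM DTT, Tween/BSA); pin-transferred cpd; anti-FLAG XL665/anti-GST K; 60 min RT; HTRF.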

[3] = qHTS Assay for Identifying Gametocytocidal Compounds (AID 743244);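 note: % is set by controls: 0 for no effect and ±100 for the full control effect; actives lower the fluorescent signal which means gametocytes are killed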; conditions: P. falciparum 3D7 stage III-V gametocytes, alamarBlue, 72 h; max response: stronger effect = lower value
Procedure, shortened: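 Viability read-out was resazurin reduction (alamarBlue, 24 h) measured at Ex 525/Em 598 nm. Beforehand, late-stage (III-V) 3D7 P. falciparum gametocytes at 20,000 cells/well were incubated with compound 72 h at 37C under 5% CO2.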

[4] = qHTS assay for measurement of the activity of small molecule inhibitors on Zika virus induced Caspase-3 activity in human iPSC derived neural progenitor cells (hNPCs) (AID 1224857); note: % of control where 0% means no effect; nearly all actives have a fitted effect of over 65% in size
Procedure, shortened: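 Percent inhibition of virus-induced caspase-3/7 luminescence (Caspase-Glo), scaled between uninfected cells and Zika-infected cells. hNPCs received compound 1 hr before ZIKV at 2 FFU/cell, with 6 hours infection at 37 C.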

[5] = qHTS assay for measurement of the activity of small molecule inhibitors on Zika virus induced Caspase-3 activity in human astrocytoma cells (AID 1224859);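 note: plate controls were ZIKV-infected untreated cells for no effect and uninfected cells for full effect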
Procedure, shortened: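 Luminescent caspase-3/7 read-out (30 min reagent, room temperature) in human SNB-19 cells infected 6 h with ZIKV (2 FFU/cell) after 1 h compound pre-incubation; Data were normalised to uninfected and infected wells.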

[6] = biological target: Atrial natriuretic peptide receptor 1 (Homo sapiens) (UniProt P16066); test: Natriuretic polypeptide receptor (hNpr1) antagonism - Pilot screen (AID 1347049; calls by dose curve;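 note: agonist-evoked cGMP luminescence read 20 min after hNppA addition; series mostly up to about 58 µM; % is set by controls: 0 for no effect and ±100 for the full control effect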)
Chain of Atrial natriuretic peptide receptor 1 (Homo sapiens) (P16066 whole entry, looked up): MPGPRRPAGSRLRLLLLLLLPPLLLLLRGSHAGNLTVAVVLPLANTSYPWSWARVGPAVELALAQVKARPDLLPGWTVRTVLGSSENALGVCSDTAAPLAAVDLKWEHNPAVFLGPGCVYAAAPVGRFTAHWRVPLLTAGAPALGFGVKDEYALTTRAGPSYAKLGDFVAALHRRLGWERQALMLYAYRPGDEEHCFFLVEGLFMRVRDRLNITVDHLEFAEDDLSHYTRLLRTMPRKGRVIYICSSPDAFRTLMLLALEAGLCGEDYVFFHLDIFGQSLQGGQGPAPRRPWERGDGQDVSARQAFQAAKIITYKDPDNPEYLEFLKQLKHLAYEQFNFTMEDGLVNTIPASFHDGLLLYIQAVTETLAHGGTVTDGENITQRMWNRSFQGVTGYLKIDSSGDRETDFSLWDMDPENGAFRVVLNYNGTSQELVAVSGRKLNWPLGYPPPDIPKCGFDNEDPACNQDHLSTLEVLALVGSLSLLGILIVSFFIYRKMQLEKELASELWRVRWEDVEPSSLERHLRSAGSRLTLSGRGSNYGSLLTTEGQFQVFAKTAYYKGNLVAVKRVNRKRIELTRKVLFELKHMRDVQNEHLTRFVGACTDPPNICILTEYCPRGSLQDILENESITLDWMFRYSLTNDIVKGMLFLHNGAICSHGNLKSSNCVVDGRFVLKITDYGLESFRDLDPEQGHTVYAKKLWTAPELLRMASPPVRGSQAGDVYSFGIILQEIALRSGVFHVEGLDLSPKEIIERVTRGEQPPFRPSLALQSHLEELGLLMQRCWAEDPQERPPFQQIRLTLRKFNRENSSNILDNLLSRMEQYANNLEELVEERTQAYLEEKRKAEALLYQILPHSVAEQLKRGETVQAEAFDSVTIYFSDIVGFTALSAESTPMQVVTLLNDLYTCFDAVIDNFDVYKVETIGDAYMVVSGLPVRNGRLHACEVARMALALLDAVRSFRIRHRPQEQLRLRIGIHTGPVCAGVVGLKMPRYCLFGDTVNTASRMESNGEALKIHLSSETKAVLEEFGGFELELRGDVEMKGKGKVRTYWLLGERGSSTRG
Procedure, shortened: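 HEK293 cells expressing hNpr1 and GloSensor cGMP luciferase, 1500/well, loaded with 2% GloSensor reagent 2 h, compound 30 min at room temperature; luminescence read before and 20 min after 0.1 nM hNppA stimulation.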

[7] = biological target: Atrial natriuretic peptide receptor 2 (Homo sapiens) (UniProt P20594); test: Natriuretic polypeptide receptor (hNpr2) antagonism - Pilot subtype selectivity assay (AID 1347050; calls by dose curve; note: % is set by controls: 0 for no effect and ±100 for the full control effect)
Chain of Atrial natriuretic peptide receptor 2 (Homo sapiens) (P20594 whole entry, looked up): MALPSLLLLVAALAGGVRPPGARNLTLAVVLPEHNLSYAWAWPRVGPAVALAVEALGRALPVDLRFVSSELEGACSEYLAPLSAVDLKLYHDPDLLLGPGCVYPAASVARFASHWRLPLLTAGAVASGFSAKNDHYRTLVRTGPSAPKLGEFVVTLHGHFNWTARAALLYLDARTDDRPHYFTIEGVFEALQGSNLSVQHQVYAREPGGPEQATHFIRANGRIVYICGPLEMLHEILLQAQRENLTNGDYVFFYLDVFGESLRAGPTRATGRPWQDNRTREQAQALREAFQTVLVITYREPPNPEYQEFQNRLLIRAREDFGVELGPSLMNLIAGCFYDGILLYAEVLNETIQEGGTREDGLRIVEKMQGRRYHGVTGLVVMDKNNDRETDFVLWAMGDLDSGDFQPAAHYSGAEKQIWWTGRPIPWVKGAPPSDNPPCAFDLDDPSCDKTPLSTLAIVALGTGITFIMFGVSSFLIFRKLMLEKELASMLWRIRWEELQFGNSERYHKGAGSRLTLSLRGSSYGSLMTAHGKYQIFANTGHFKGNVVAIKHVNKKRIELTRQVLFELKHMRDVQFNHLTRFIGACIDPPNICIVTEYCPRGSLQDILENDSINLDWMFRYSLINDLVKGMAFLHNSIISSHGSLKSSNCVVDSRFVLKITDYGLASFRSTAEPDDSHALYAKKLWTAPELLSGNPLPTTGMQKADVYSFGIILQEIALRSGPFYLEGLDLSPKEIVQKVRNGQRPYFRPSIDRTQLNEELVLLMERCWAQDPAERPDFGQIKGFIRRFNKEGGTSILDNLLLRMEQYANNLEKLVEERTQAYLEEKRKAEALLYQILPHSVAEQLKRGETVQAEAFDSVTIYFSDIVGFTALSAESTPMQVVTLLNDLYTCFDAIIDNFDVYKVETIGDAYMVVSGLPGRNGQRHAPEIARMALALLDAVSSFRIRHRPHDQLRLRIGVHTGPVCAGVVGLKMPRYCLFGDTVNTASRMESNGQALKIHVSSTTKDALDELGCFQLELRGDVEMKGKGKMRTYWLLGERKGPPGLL
Procedure, shortened: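 HEK293 cells expressing hNpr2 and a GloSensor cGMP luciferase sensor, 1500/well, preloaded 2 h with 2% GloSensor reagent, compound 30 min, then 1 nM hNppC for 20 min. Antagonism from luminescence after versus baseline pre-read; LOPAC in 1:5 titrations.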

[8] = NS1 protein of Zika virus - qHTS assay to identify small molecule inhibitors in human HEK 293 cells (AID 1347053);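 note: series mostly up to about 46 µM; plate controls were infected untreated cells for no effect and uninfected cells for full effect; nearly all actives have a fitted effect of over 55% in size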
Procedure, shortened: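 HEK 293; 20 h pre-culture, 37 C/5% CO2; cpd 1 h pre-infection; ZIKV MR766, MOI = 0.5, 24 h, 37 C; TR-FRET NS1 readout (two anti-NS1 Abs); norm. to no-virus vs infected.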

[9] = Natriuretic polypeptide receptor (hNpr1) antagonism - Pilot counterscreen GloSensor control cell line (AID 1347045; calls by dose curve; note: series mostly up to about 38 µM; % is set by controls: 0 for no effect and ±100 for the full control effect)
Procedure, shortened: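 HEK293 cells carrying the GloSensor cGMP sensor (GIP/pGS-40F) were loaded with 2% GloSensor reagent for 2 h, exposed to compounds for 30 min, and then stimulated with 50 uM sodium nitroprusside for 20 min at room temperature.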

OC[C@H]1O[C@H](n2cnc3c(N[C@H]4CCC[C@@H]4O)ncnc32)[C@H](O)[C@@H]1O
inactive: Potency [1] | Potency [2] | max response [3] 20.9% | Potency [4] | Potency [5] | Potency [6] | Potency [7] | Potency [8]

O=C(O)[C@H]1NCCC[C@H]1C(=O)O
inactive: Potency [1] | Potency [2] | max response [3] 8.68% | Potency [4] | Potency [5] | Potency [6] | Potency [7] | Potency [8]

C=C1C[C@@]23CC[C@H]4[C@@](C)(CCC[C@@]4(C)C(=O)O)[C@@H]2CC[C@]1(O)C3
inactive: Potency [1] | Potency [2] | max response [3] 31.3% | Potency [4] | Potency [5] | Potency [6] | Potency [7] | Potency [8]

C#CC(N)CCC(=O)O (stereo unspecified)
inactive: Potency [1] | Potency [2] | max response [3] 8.18% | Potency [4] | Potency [5] | Potency [6] | Potency [7] | Potency [8]

COc1ccc(CCN(C)CCc2ccc(OC)c(OC)c2)cc1OC
inactive: Potency [1] | Potency [2] | max response [3] 12.4% | Potency [4] | Potency [5] | Potency [6] | Potency [7] | Potency [8]

CN1C2CCC1CC(OC(c1ccccc1)c1ccccc1)C2 (stereo unspecified)
inactive: Potency [1] | Potency [2] | max response [3] 31% | Potency [4] | Potency [5] | Potency [9] | Potency [8]

C=CC1(C)CC(=O)C2(O)C(C)(O1)C(OC(C)=O)C(O)C1C(C)(C)CCC(O)C12C (stereo unspecified)
inactive: Potency [2] | max response [3] 15.4% | Potency [4] | Potency [5] | Potency [6] | Potency [8]

COc1cc(C(O)CO)ccc1O (stereo unspecified)
inactive: Potency [1] | Potency [2] | Potency [4] | Potency [5] | Potency [6] | Potency [7] | Potency [8]

COC(=O)C1=C(C)NC(C)=C([N+](=O)[O-])C1c1ccccc1C(F)(F)F (stereo unspecified)
inactive: Potency [1] | Potency [2] | max response [3] 19.5% | Potency [4] | Potency [5] | Potency [9] | Potency [8]

N=C(N)SCCN
inactive: Potency [1] | Potency [2] | max response [3] -1.63% | Potency [4] | Potency [5] | Potency [9] | Potency [7]

N[C@H](C(=O)O)[C@H](Cc1ccccc1)C(=O)O
inactive: Potency [1] | Potency [2] | Potency [4] | Potency [5] | Potency [6] | activity change, negative = inhibition [7] -2% [at 1.53 µM] | Potency [8]

Cc1cccc(C(=O)NCN2CCN(c3ccccc3C#N)CC2)c1
inactive: Potency [1] | Potency [2] | max response [3] 20.6% | Potency [4] | Potency [5] | Potency [9] | Potency [7]

C[C@H]1CC2C3CCC4=CC(=O)C=C[C@]4(C)[C@@]3(Cl)[C@@H](O)C[C@]2(C)[C@@]1(O)C(=O)CO (stereo partly specified)
inactive: Potency [1] | Potency [2] | Potency [4] | Potency [5] | Potency [6] | Potency [7] | Potency [8]

[Li+]
inactive: Potency [1] | Potency [2] | max response [3] 24.7% | Potency [4] | Potency [5] | Potency [8]

CCCn1c(=O)c2c(ncn2C)n(CCC)c1=O
inactive: Potency [1] | Potency [2] | max response [3] 12.3% | Potency [4] | Potency [5] | Potency [7] | Potency [8]

N[C@H]1CONC1=O
inactive: Potency [1] | Potency [2] | Potency [4] | Potency [5] | Potency [9] | Potency [7]

COc1ccccc1N1CCN(CCCNc2c(C)c(=O)n(C)c(=O)n2C)CC1
inactive: Potency [1] | Potency [2] | max response [3] -1.96% | Potency [4] | Potency [5] | Potency [6] | Potency [7] | Potency [8]

O=C(O)c1cc2cc(F)ccc2[nH]1
inactive: Potency [1] | Potency [2] | max response [3] 5.51% | Potency [4] | Potency [5] | Potency [6] | Potency [7]

Oc1cc2c(cc1O)C(c1ccccc1)CNCC2 (stereo unspecified)
inactive: Potency [1] | Potency [2] | Potency [4] | Potency [5] | Potency [6] | Potency [7] | Potency [8]

NCCCCN
inactive: Potency [1] | Potency [2] | max response [3] 15.5% | Potency [4] | Potency [5] | Potency [9] | Potency [8]

CCCCOC(=O)NS(=O)(=O)c1sc(CC(C)C)cc1-c1ccc(Cn2c(CC)nc3c(C)cc(C)nc32)cc1
inactive: Potency [1] | Potency [2] | Potency [4] | Potency [5] | Potency [9] | Potency [7]

CCCn1c(=O)c2[nH]c(-c3ccc(S(=O)(=O)O)cc3)nc2n(CCC)c1=O
inactive: Potency [1] | Potency [2] | max response [3] 27.3% | Potency [4] | Potency [5] | Potency [6] | Potency [7] | Potency [8]

Cn1c(=O)c2[nH]c(-c3ccc(S(=O)(=O)O)cc3)nc2n(C)c1=O
inactive: Potency [1] | Potency [2] | max response [3] 26.7% | Potency [4] | Potency [5] | Potency [6] | Potency [8]

CCCOC(=O)c1c(-c2ccccc2)nc(CC)c(C(=O)SCC)c1CCC
inactive: Potency [1] | Potency [2] | Potency [4] | Potency [5] | Potency [7] | Potency [8]

Cn1c(=O)[nH]c2ncn(C)c2c1=O
inactive: Potency [1] | Potency [2] | max response [3] 2.01% | Potency [4] | Potency [5] | Potency [6] | Potency [7] | Potency [8]

Nc1ncnc2c1nc(Br)n2C1OC2COP(=O)(O)O[C@@H]2C1O (stereo partly specified)
inactive: Potency [1] | Potency [2] | max response [3] 31.4% | Potency [4] | Potency [5] | Potency [6] | Potency [7] | Potency [8]
